Assay [1] has as its target T1, 3-phosphoinositide-dependent protein kinase 1 (Homo sapiens) (UniProt O15530).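 Also: values are mean inhibition of PDK1.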
T1 sequence (whole entry): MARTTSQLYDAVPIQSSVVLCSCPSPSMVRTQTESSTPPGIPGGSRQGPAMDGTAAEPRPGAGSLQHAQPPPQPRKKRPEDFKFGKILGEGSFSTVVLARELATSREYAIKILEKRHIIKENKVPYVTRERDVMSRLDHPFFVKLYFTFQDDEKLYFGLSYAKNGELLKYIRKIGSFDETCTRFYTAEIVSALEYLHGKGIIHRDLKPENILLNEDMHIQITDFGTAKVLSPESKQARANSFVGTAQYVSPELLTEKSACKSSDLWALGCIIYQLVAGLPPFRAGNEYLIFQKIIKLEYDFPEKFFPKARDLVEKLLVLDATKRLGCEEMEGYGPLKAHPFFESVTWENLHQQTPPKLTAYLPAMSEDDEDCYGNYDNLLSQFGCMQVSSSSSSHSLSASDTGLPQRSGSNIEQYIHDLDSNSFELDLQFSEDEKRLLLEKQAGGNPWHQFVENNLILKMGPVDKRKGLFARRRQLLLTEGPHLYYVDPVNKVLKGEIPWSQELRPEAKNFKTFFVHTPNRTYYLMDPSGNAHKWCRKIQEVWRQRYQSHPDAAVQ
The settings on record: at 0.1 µM.

Assay [2] concerns the target cAMP-dependent protein kinase catalytic subunit alpha (Homo sapiens) (UniProt P17612). The settings on record: at 0.1 µM.
Assay [3] has the same target. The settings on record: at 1 µM.
For assay [4], the target named is Protein kinase C alpha type (Homo sapiens) (UniProt P17252). The conditions noted are these: at 0.1 µM.
Assay [5] has the same target. The conditions noted are these: at 1 µM.
For assay [6], the target named is Protein kinase C beta type (Homo sapiens) (UniProt P05771). The settings on record: at 0.1 µM.
Assay [7] shares this target. The settings on record: at 1 µM.
Assay [8] concerns the target Protein kinase C eta type (Homo sapiens) (UniProt P24723). The settings on record: at 0.1 µM.
The target is the same in assay [9]. The settings on record: at 1 µM.
The target of assay [10] is Protein kinase C gamma type (Homo sapiens) (UniProt P05129). The conditions noted are these: at 0.1 µM.
Assay [11] has the same target. The settings on record: at 1 µM.
Assay [12] addresses T2, Protein kinase C iota type (Homo sapiens) (UniProt P41743).
T2 sequence (whole entry): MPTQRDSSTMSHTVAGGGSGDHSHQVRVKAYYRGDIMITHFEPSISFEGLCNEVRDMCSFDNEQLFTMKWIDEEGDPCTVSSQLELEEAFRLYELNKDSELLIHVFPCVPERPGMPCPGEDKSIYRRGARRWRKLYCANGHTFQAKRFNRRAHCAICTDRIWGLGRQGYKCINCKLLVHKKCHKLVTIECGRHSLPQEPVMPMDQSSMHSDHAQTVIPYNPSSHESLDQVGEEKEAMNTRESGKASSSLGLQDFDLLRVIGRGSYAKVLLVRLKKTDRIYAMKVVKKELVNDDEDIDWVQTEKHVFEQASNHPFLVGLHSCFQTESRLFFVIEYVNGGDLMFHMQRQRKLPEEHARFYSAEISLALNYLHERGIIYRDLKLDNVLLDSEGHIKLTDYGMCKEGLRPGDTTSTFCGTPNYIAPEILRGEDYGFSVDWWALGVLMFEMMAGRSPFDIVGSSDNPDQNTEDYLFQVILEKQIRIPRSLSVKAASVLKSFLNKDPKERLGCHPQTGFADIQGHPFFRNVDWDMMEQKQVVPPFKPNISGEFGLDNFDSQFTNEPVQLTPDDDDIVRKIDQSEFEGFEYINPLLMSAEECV
The conditions noted are these: at 0.1 µM.

Assay [13] has as its target T2, Protein kinase C iota type (Homo sapiens). The conditions noted are these: at 1 µM.
The target in assay [14] is Protein kinase C theta type (Homo sapiens) (UniProt Q04759). The settings on record: at 0.1 µM.
The target is the same in assay [15]. The settings on record: at 1 µM.
For assay [16], the target named is Protein kinase C beta type (Homo sapiens) (UniProt P05771). The settings on record: at 0.1 µM. The source holds these as a separate data set.
Assay [17] shares this target. The conditions noted are these: at 1 µM. The source holds these as a separate data set.
In assay [18] the target is T3, Serine/threonine-protein kinase D1 (Homo sapiens) (UniProt Q15139).
T3 sequence (whole entry): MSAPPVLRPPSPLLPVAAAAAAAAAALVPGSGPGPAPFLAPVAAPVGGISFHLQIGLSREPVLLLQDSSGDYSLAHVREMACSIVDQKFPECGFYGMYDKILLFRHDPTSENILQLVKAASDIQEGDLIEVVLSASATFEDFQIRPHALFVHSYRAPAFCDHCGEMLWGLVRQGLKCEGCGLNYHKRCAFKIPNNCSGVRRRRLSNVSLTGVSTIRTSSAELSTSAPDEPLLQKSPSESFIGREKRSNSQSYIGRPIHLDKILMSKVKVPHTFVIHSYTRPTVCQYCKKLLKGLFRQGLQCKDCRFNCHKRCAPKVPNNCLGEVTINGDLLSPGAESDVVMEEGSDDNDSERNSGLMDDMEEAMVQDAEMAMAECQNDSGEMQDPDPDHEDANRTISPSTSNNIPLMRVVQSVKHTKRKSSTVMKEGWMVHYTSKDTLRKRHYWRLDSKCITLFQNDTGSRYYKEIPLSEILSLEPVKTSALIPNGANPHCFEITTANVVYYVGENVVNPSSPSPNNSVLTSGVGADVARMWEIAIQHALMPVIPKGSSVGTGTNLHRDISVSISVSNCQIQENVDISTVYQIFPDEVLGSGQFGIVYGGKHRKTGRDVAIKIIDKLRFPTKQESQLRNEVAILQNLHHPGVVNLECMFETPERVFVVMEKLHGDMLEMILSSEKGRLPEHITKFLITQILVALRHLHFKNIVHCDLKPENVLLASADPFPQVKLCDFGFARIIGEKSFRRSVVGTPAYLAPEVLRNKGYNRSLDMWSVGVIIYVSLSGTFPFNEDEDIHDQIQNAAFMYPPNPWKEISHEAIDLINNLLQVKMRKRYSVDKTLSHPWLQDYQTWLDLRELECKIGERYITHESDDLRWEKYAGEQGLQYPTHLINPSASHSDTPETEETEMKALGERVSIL
The settings on record: at 0.1 µM.

The target of assay [19] is T3, Serine/threonine-protein kinase D1 (Homo sapiens). The settings on record: at 1 µM.
In assay [20] the target is T4, Serine/threonine-protein kinase D2 (Homo sapiens) (UniProt Q9BZL6).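 Also: reported percent inhibition values are means, part of the GSK PKIS kinase panel screen.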
T4 sequence (whole entry): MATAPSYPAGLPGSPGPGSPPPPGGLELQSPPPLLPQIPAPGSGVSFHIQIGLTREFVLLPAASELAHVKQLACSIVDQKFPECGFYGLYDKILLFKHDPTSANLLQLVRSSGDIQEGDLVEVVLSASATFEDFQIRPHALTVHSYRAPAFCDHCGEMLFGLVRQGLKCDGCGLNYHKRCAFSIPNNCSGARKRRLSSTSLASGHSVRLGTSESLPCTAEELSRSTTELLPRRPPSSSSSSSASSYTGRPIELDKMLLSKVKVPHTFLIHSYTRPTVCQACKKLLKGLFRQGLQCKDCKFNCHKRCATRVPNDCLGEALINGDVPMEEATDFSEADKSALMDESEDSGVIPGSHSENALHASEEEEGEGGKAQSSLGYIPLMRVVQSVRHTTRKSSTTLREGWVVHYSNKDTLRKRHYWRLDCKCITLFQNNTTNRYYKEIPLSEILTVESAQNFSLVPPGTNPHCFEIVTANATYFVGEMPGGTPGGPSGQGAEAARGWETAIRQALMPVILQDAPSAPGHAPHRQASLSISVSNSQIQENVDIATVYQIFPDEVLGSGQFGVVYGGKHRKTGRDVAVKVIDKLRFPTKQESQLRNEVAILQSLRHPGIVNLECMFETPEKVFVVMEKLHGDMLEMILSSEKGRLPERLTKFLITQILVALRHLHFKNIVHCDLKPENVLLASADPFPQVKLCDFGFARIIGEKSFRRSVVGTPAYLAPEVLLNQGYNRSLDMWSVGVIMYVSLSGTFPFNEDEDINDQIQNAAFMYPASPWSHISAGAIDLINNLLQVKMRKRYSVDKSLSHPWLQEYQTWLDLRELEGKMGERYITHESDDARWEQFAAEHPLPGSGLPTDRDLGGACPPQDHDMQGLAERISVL
The settings on record: at 0.1 µM.

Sequence of Protein kinase C theta type (Homo sapiens) (Q04759 whole entry, looked up): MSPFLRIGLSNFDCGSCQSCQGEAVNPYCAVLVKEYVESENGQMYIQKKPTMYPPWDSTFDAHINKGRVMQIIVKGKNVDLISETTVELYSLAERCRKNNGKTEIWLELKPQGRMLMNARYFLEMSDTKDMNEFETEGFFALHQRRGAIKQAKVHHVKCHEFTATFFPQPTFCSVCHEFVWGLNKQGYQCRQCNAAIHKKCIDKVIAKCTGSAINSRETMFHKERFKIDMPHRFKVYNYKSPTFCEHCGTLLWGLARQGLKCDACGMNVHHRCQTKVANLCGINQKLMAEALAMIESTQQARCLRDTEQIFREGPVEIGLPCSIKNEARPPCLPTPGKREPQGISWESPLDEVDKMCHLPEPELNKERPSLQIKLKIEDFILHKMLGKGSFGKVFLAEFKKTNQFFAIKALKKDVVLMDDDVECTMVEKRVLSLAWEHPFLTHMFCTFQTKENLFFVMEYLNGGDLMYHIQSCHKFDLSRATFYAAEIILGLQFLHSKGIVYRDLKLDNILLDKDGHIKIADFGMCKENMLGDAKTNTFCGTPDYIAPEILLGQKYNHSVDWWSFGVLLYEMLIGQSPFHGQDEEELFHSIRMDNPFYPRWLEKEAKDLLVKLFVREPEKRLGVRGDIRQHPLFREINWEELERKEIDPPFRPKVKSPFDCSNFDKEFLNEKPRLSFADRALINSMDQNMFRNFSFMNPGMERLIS
Sequence of Protein kinase C beta type (Homo sapiens) (P05771 2-671 limits assumed): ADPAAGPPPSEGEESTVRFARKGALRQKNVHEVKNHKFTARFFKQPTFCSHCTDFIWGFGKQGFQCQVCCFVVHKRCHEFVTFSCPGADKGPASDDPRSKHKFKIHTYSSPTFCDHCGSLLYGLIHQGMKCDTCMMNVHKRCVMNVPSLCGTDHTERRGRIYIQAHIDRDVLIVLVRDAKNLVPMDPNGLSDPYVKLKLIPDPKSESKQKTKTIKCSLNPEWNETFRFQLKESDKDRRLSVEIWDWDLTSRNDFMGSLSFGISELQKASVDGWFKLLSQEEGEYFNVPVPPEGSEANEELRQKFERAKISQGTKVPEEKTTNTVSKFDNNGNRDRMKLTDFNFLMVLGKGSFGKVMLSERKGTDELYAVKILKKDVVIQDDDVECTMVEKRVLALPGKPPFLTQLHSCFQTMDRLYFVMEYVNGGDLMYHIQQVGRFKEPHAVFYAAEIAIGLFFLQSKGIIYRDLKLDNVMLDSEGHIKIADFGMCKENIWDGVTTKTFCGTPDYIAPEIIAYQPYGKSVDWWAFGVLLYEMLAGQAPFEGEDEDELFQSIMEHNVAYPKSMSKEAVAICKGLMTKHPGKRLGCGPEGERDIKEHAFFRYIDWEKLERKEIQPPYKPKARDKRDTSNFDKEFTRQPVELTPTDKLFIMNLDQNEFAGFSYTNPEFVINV
Sequence of Protein kinase C eta type (Homo sapiens) (P24723 whole entry): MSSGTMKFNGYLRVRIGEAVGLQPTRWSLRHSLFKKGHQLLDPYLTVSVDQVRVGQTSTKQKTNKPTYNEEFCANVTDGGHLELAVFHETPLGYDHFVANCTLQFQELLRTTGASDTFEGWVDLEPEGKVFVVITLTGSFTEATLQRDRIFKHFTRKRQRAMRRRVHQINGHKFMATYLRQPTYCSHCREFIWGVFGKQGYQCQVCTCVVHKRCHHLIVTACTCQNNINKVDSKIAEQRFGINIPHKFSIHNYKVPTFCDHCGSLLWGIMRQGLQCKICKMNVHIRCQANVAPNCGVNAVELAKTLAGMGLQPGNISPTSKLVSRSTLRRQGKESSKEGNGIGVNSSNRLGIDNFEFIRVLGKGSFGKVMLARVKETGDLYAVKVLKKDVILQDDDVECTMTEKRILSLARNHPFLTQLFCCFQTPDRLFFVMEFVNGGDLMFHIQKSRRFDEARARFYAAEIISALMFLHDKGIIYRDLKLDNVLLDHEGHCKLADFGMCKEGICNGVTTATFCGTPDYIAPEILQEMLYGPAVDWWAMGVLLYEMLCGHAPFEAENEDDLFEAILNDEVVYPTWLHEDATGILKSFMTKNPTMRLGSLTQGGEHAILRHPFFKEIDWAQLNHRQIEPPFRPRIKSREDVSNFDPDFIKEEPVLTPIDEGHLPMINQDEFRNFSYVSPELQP

For `CCCN1CCC=C(c2ccc(Nc3nc(Nc4ccccc4C(N)=O)c4cc[nH]c4n3)c(C)c2)C1`, the inhibition in assay [1] is -0.1%; in assay [2] it was 2.92%; in assay [3], 2.79%; in assay [4] it was 0.33%; in assay [5], 6.13%; in assay [6], -0.14%. Also, the inhibition was -0.64% in [7]; 5.56% in assay [8]; 4.73% in assay [9]; 3.41% in assay [10]; 9.77% in [11]; 0.1% in [12]. For the same compound, the inhibition amounted to 1.27% in assay [13]; 2.34% in assay [14]; 3.28% in assay [15]; 1.44% in [16]; 3.5% in [17]; 33.8% in [18]. For the same compound, the inhibition in [19] came out at 71.3%; in assay [20] it was 25.1%.
As for `Fc1cccc(COc2ccc(Nc3ncnc4cc(-c5ccc[nH]5)sc34)cc2Cl)c1`, the inhibition in [1] is 1.86%; in assay [2], -2.47%; in assay [3] it was -0.52%; in assay [4] it was -3.29%; in [5], -1.9%; in assay [6] it was 1.37%. Also, the inhibition came to 0.9% in [7]; 2.87% in assay [8]; 4.5% in assay [9]; 3.21% in assay [10]; 2.69% in [11]; 1.76% in assay [12]. Further, the inhibition was 1.59% in assay [13]; 0.25% in assay [14]; 2.17% in [15]; 0.99% in assay [16]; 2.94% in assay [17]; -0.95% in assay [18]. The inhibition is -1.14% in assay [19] and -0.92% in assay [20].
For `CCn1c(-c2nonc2N)nc2c(C#CC(C)(C)O)nc(CN3CCCC3)cc21`, the inhibition in [1] came to 0.46%; in assay [2], 8.62%; in assay [3] it was 44.9%; in assay [4] it was 2.29%; in [5] it was 6.77%; in assay [6], 3.02%. For the same compound, the inhibition was 14.2% in [7]; 19.5% in assay [8]; 67.3% in [9]; 3.19% in [10]; 8.24% in [11]; 0.19% in assay [12]. Besides, the inhibition was determined as 1.41% in assay [13]; 2.28% in assay [14]; 7.85% in assay [15]; 3.25% in assay [16]; 6.65% in assay [17]; 1.55% in assay [18]. In addition, the values for the inhibition in assay [19] and in [20] were 5.93% and 1.71%, respectively.
Take `NCc1ccc(-c2nc(-c3ccc(Cl)c(O)c3)c(-c3ccncc3)[nH]2)cc1`: the inhibition stood at 2.25% in [1]; 1.31% in [2]; 3.95% in assay [3]; 0.75% in assay [4]; 2.46% in assay [5]; 5.37% in assay [6]. Further, the inhibition is 27.9% in assay [7]; 1.93% in [8]; 3.81% in [9]; 0.36% in assay [10]; 0.42% in [11]; -0.2% in assay [12]. For the same compound, the inhibition in assay [13] was -0.02%; in assay [14], -0.02%; in assay [15], -0.18%; in assay [16], 0.76%; in assay [17] it was 10.8%; in assay [18], 0.78%. The inhibition in assay [19] came to 2.64%; in assay [20], 1.57%.
Regarding `CCn1c(-c2nonc2N)nc2cnc(Oc3cccc(NC(=O)c4ccc(OCCN5CCOCC5)cc4)c3)cc21`, the inhibition in [1] came out at 2.08%; in assay [2] it was 17.5%; in assay [3] it was 65.8%; in [4] it was 3.09%; in assay [5], 34.1%; in assay [6], 37.3%. Further, the inhibition in [7] was 64.2%; in assay [8], 71.2%; in assay [9], 94.9%; in assay [10] it was 13.9%; in assay [11] it was 55%; in assay [12], 23.4%. For the same compound, the inhibition was 64.9% in [13]; 20% in assay [14]; 67.4% in [15]; 11.6% in assay [16]; 42.4% in [17]; 2.46% in assay [18]. The inhibition turned out to be 3.36% in assay [19] and 3.04% in assay [20].
`NS(=O)(=O)c1cccc(-c2ccc3c(NC(=O)C4CC4)n[nH]c3c2)c1`: the inhibition in assay [1] was -1.98%; in assay [2] it was -0.94%; in assay [3], 0.85%; in assay [4], -0.24%; in assay [5] it was 0.92%; in assay [6], -0.11%. Besides, the inhibition is 2.66% in assay [7]; -2.13% in assay [8]; -2.3% in assay [9]; -1.53% in assay [10]; 3.74% in assay [11]; 0.3% in [12]. The inhibition is 0.53% in assay [13]; 0.17% in [14]; 0.88% in [15]; -0.62% in [16]; 2.57% in assay [17]; -0.83% in assay [18]. Further, the figures for the inhibition in assay [19] and in assay [20] were 0.65% and -0.79%, respectively.
On to `COc1cccc(-n2ncc3c(N/N=C/c4cccc(F)c4)ncnc32)c1`, for which the inhibition was 1.33% in assay [1]; -1.81% in [2]; -1.91% in assay [3]; -3.02% in assay [4]; -2.41% in assay [5]; 0.85% in assay [6]. Also, the inhibition in assay [7] came out at 1.36%; in [8], 0.06%; in assay [9] it was 3.37%; in assay [10] it was 2.4%; in assay [11], 1.92%; in [12] it was 1.95%. For the same compound, the inhibition in [13] was 1.9%; in assay [14], 0.55%; in assay [15], 2.23%; in assay [16] it was 1.7%; in assay [17], 3.14%; in assay [18], -1.15%. In addition, the values for the inhibition in [19] and in [20] were 0.28% and -1.06%, respectively.

In general, inhibition refers to the drop in the measured response relative to a control, in per cent.

The values are drawn from ChEMBL document CHEMBL1961873, “Compounds: GSK PKIS; Assays: Nanosyn kinase panel” (2012).
